system: Plasmodium falciparum NF54; experiment: growth inhibition relative to untreated control; higher = more inhibition; details: 5 µM; minimal medium (MM); 72 h
In short: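 Ring-stage P. falciparum NF54 parasites at 1% hematocrit and 1% parasitemia were dispensed at 100 μL/well into dark 96-well half-area plates and given a single dose of test compound at 5 μM or 1 μM for 72 h at 37 °C. Incubation took place in minimal RPMI, either alone or supplemented with the chorismate end-products folate (2.2 μM), pABA (7.3 μM), pHBA (7.3 μM), tyrosine (111 μM), phenylalanine (90 μM) and tryptophan. Growth inhibition was determined with SYBR Green relative to untreated wells, using uninfected erythrocytes for background.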

SMILES | growth inhibition
CC(C)(C)n1nc(Cc2ccc(F)c(Cl)c2)c2c(N)ncnc21 | 1.6%
c1ccc2c(c1)CN(CC1CC1)CC1(CCN(Cc3c[nH]c4cnccc34)CC1)O2 | 87.4%
CN(C(=O)c1cc2c(-c3cncnc3)cccc2[nH]1)c1ccccc1 | 94.3%
CCN(CC)S(=O)(=O)c1ccc(Cl)c(C(=O)Nc2ccc3nc(C)sc3c2)c1 | 94.1%
CNC(=O)C1Cc2ccccc2N1C(=O)Cc1ccc(F)cc1 (stereo not drawn) | < 0%
Nc1cccnc1Nc1ccc(Cl)cc1 | 19.2%
CC1CCCN(C(=O)C(C)Nc2cc(Cl)ccc2N2CCOCC2)C1 (stereo not drawn) | 94.9%
NCC(=O)N1CCn2c(nc(-c3ccccc3)c2Nc2ccc3c(c2)OCO3)C1 | 93.2%
COc1ccc(-c2cncc3ccc(C(=O)NCCCn4ccnc4)nc23)cc1 | 92.4%
CCS(=O)(=O)N(Cc1ccco1)Cc1cc2ccc(C)cc2nc1O | 94.5%
FC(F)(F)c1cc(NCCc2ccccc2)nc(-c2ccccn2)n1 | < 0%
O=C(Nc1nnc(-c2ccc(Cl)s2)o1)c1ccc(Cl)s1 | < 0%
O=C(NCCc1ccccc1)c1cc(-c2cccnc2)cnc1NCC1CC1 | 47%
Cc1ccc2nc(Cl)c(CNCc3cccs3)cc2c1 | < 0%
CC(C)NCC(=O)Nc1cccc(C(=O)Nc2cccc(C(F)(F)F)c2)c1 | 97.4%
O=C(Nc1nc(-c2ccccn2)cs1)c1cncn1-c1ccccc1 | < 0%
CCOc1ccc(-c2nc(NC(=O)CS(=O)(=O)c3ccccc3)sc2C)cc1 | 92.6%
O=C(NCc1cc(Cl)cc(Cl)c1)c1c(C(F)(F)F)nc2ccccn12 | 9.63%
Cc1cc2ccccc2n1CC(=O)N1CC(C(=O)N2CCCCC2)Oc2ccccc21 (stereo not drawn) | 98%

SMILES | growth inhibition
Nc1ncnc2c1c(-c1cnc3ccccc3c1)nn2CC1CCNCC1 | 16.8%
CC(C)(C)n1nc(Cc2cccc3ccccc23)c2c(N)ncnc21 | 29.5%
N=C(N)c1ccc(-c2cc(-c3ccccc3)on2)cc1 | 71.2%
COc1cccc(NC(=O)c2c(NC(=O)c3cccnc3)sc3c2CCC3)c1 | 8.07%
O=C(C1CCCCC1)N1CC(=O)N2CCc3ccccc3C2C1 (stereo not drawn) | < 0%
CCCNC(=O)N1CCC2(CC1)CC(=O)c1cc(C)ccc1O2 | 84.9%
Cc1ccc(S(=O)(=O)N2CCN(C(=O)c3cc(-c4ccccc4)n[nH]3)CC2)cc1 | 88.6%
COc1cccc(OC)c1C(=O)Nc1ccc(Cl)c(-c2nc3ccccc3s2)c1 | 29.8%
CC1CS(=O)(=O)CCN1/N=C/c1ccc([N+](=O)[O-])o1 (stereo not drawn) | < 0%
COc1ccc(C2(C(=O)Nc3ccc(Br)cc3)CCCC2)cc1 | 2.98%
CCN(CC)S(=O)(=O)c1ccc(C(=O)Nc2cc(C)nn2-c2nc(C)c(C)c(=O)[nH]2)cc1 | 55.2%
O=C([C@@H](c1ccc(Cl)cc1)c1cccnc1)N1CCN(c2ccc(C(F)(F)F)cc2)CC1 | 7.9%
Clc1ccc(-n2cc(COc3ccnc4ccccc34)nn2)cc1 | 16%
N=C(N)Nc1ccc(-c2ccc(-c3ccc(NC(=N)N)cc3Cl)o2)c(Cl)c1 | 95.3%
CN1CCC(c2cc(-c3ccncc3)c(-c3ccc(F)cc3)[nH]2)CC1 | 92.2%
Cc1cc(NC(=O)c2ccc(Oc3ccc(Cl)cc3O)o2)no1 | 34.9%
Cc1cc(Nc2ccncc2)n2nc(C)c(-c3ccccc3Cl)c2n1 | 92.2%
O=C(Nc1ccc(C(F)(F)F)c(C(F)(F)F)c1)c1cc(Cl)ccc1O | 92.5%
Cc1c[nH]c(CCNC(=O)c2cc(-c3ccc(Cl)cc3)cs2)n1 | 94.7%
